Assay results as given in PubChem BioAssay (EPA / NIEHS).
“And” between values parts separate entries of the source, which are not always exact repeats. Identical values can stand only once. Results filed as inconclusive are left out. The source made the active and inactive calls. How the source made its calls, unless noted: active means hit-call score of the fitted dose curve at least 0.9, where 1 is the maximum; inactive means score below 0.9.

Columns and labels:
[1] = read-out: Interleukin-1 alpha (IL1a), IL1A (gene 3552); assay: BSK_IMphg_IL1a: BioMAP Diversity Plus: IMphg Assay for Interleukin-1 alpha (IL1a) Biomarker Activity (AID 2284290); conditions: primary human endothelial cells with macrophages
Summary of the method: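 Human venular endothelial cells co-cultured with macrophages, IMphg system. IL-1α is measured by ELISA 24 h after dosing and fitted in the positive direction against DMSO. Cytotoxicity is assessed by SRB staining of parallel cultures.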

[2] = BSK_IMphg_SRB: Viability Assessment in the BioMAP Diversity Plus: IMphg Assay (AID 2284292); conditions: primary human endothelial cells with macrophages;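 further: measured one day after compound addition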
Summary of the method: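 Human venular endothelial cells with macrophages, 24 h after chemical dosing; total protein by 0.1% SRB staining after 10% TCA fixation, read at 560 nm. Positive-direction fitting versus DMSO baseline.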

[3] = read-out: Interleukin-10 (IL10), IL10 (gene 3586); assay: BSK_IMphg_IL10: BioMAP Diversity Plus: IMphg Assay for Interleukin-10 (IL10) Biomarker Activity (AID 2284294); conditions: primary human endothelial cells with macrophages
Summary of the method: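 Human venular endothelial cells cocultured with macrophages, dosed 24 h; IL-10 measured by ELISA, activity relative to DMSO. Cytotoxicity assessed in parallel cultures by sulforhodamine B total-protein staining.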

[4] = read-out: Thrombomodulin, THBD (gene 7056); assay: BSK_LPS_Thrombomodulin: BioMAP Diversity Plus: LPS Assay for Thrombomodulin Biomarker Activity (AID 2284296); conditions: primary human HUVEC with PBMC
Summary of the method: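 Human umbilical vein endothelial cells co-cultured with PBMC and stimulated with LPS; cell-surface thrombomodulin measured by ELISA 24 hours after compound. Gain or loss versus DMSO; cytotoxicity checked by SRB staining in parallel cultures.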

[5] = Tanguay_ZF_120hpf_MO24: Oregon State University Tanguay Lab 24 Hour Post-fertilization zebrafish Assay for Mortality (AID 2284389)
Summary of the method: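 Dechorionated wild-type zebrafish embryos, 1 per well, statically exposed from 6 hpf at 28C, 0.64% DMSO final. Mortality scored as binary present/absent at 24 hpf by brightfield microscopy, relative to DMSO.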

[6] = Tanguay_ZF_120hpf_MORT: Oregon State University Tanguay Lab 120 Hour Post-fertilization zebrafish Assay for Mortality (AID 2284399)
Summary of the method: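 Dechorionated wild-type Tropical 5D zebrafish embryos, one per well from 6 hpf, static exposure to 120 hpf at 28C in sealed dark plates, 0.64% DMSO final. Mortality scored as binary by brightfield at 24 and 120 hpf.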

[7] = Tanguay_ZF_120hpf_BRN: Oregon State University Tanguay Lab 120 Hour Post-fertilization zebrafish Assay for Brain Region Malformation (AID 2284402)
Summary of the method: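 Dechorionated wild-type Tropical 5D zebrafish embryos exposed statically from 6 to 120 hpf at 28C, one per well, 0.64% DMSO final. Brain malformation scored at 120 hpf by brightfield as present/absent; dead embryos not scored.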

TTR (gene 7276) = assay: CCTE_GLTED_hTTR_0.5uM: CCTE's human Transthyretin (hTTR) Inhibition Assay, with 0.5uM TTR, Great Lakes Toxicology and Ecology Division (GLTED) Lab (AID 2284320)
Summary of the method: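 Cell-free displacement assay in which human TTR at 0.5 uM was incubated with test chemical for 2 h. Displacement of the ANSA probe was read by fluorescence at 380 nm excitation/475 nm emission. Loss of signal was fitted in the positive direction versus DMSO.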

[8] = CCTE_Deisenroth_5AR_NBTE_donor: CCTE's 5alpha-reductase NanoBRET Target Engagement Assay […], Deisenroth Lab (AID 2284319); conditions: actives raise or lower the signal
Summary of the method: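 HEK293T cells were reverse transfected with an SRD5A2-NanoLuc vector for 20 h, exposed to test chemical (8 points, 10 nM - 29.9 uM) for 3 h, then testosterone tracer for 2 h more. Donor luminescence (460 nm) was read; bidirectional fit versus DMSO.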

[9] = CCTE_Deisenroth_5AR_NBTE_acceptor: CCTE's 5alpha-reductase NanoBRET Target Engagement Assay - Autofluorescence Screen, Deisenroth Lab (AID 2284321); conditions: actives raise or lower the signal;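 further: compound fluorescence in the acceptor channel under 460 nm excitation flags autofluorescence artifacts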
Summary of the method: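 Acceptor-channel fluorescence flags artifacts, with excitation fixed at 460 nm. Nominal 100 uM chemical samples were read in triplicate runs, and signal changes were fitted in both directions relative to DMSO.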

SRD5A2 (gene 6716) = assay: CCTE_Deisenroth_5AR_NBTE_ratio: CCTE's 5alpha-reductase NanoBRET Target Engagement Assay - Ratio, Deisenroth Lab (AID 2284322); conditions: actives raise or lower the signal
Summary of the method: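 Reverse-transfect HEK293T with pNLF1-C-SRD5A2, express 20 h. Pre-incubate cells with chemical 3 h (8-point series, 10 nM - 29.9 uM, duplicate). Add testosterone tracer, 2 h more. Add substrate/inhibitor, read donor and acceptor emission.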

SERPINA7 (gene 6906) = assay: CCTE_GLTED_hTBG: CCTE's human Thyroxine-binding Globulin (TBG) Inhibition Assay, Great Lakes Toxicology and Ecology Division (GLTED) Lab (AID 2284343; active means hit-call score of the fitted dose curve at least 0.9, where 1 is the maximum;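 further: active chemicals lower fluorescence versus DMSO baseline by displacing probe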)
Summary of the method: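 Cell-free binding assay in which human TBG is incubated with test chemical for 2 hours and displacement of the fluorescent probe ANSA is read at 380 nm excitation/475 nm emission. Activity is fitted against DMSO as the negative control.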

IYD (gene 389434) = assay: CCTE_GLTED_hIYD: CCTE's human Iodotyrosine Deiodinase (xIYD) Inhibition Assay, Great Lakes Toxicology and Ecology Division (GLTED) Lab (AID 2284317; active means hit-call score of the fitted dose curve at least 0.9, where 1 is the maximum;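 further: cell-free human IYD enzyme made in baculovirus insect cells; iodide freed from monoiodotyrosine measured by cerium arsenite color change at 420 nm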)
Summary of the method: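 Human IYD expressed in a baculovirus-insect cell system was incubated 3 h with monoiodotyrosine and test chemical. Released iodide, separated on Dowex columns, was quantified by the Sandell-Kolthoff reaction at 420 nm; plates were normalized to MNT and DMSO/NaOH controls.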

[10] = CCTE_Mundy_HCI_iCellGluta_NOG_NeuriteLength: CCTE's Neurite Outgrowth Assay in iCellGluta cells for Neurite Length, Mundy Lab (AID 2284318; active means hit-call score of the fitted dose curve at least 0.9, where 1 is the maximum)
Summary of the method: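 Automated high-content imaging of betaIII-tubulin (Alexa Fluor-488) and Hoechst-stained cells gave neurite length, normalized to the DMSO baseline.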

[11] = CCTE_Mundy_HCI_iCellGluta_NOG_NeuronCount: CCTE's Neurite Outgrowth Assay in iCellGluta cells for Neuron Count, Mundy Lab (AID 2284340; active means hit-call score of the fitted dose curve at least 0.9, where 1 is the maximum;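 further: cells fixed about 48 h after compound addition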)
Summary of the method: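 Neuron count read by automated high-content imaging of Hoechst 33342 and betaIII-tubulin/Alexa Fluor-488 labelling in human iPSC glutamatergic neurons. Activity fitted relative to DMSO.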

[12] = CCTE_Mundy_HCI_iCellGluta_NOG_NeuriteCount: CCTE's Neurite Outgrowth Assay in iCellGluta cells for Neurite Count, Mundy Lab (AID 2284342; active means hit-call score of the fitted dose curve at least 0.9, where 1 is the maximum;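 further: chemical exposure about 48 hours starting 2 hours after plating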)

Measured: AC50

OCC(O)CC(F)(F)C(F)(F)C(F)(F)C(F)(F)C(F)(F)C(F)(F)C(F)(F)C(F)(F)F (stereo unspecified)
inactive: [1] | [2] | [3] | [4] | [5] | [6] | [7]

OCC(O)CC(F)(F)C(F)(F)C(F)(F)C(F)(F)F (stereo unspecified)
inactive: [1] | [2] | [3] | [4] | [5] | [6] | [7]

O=C(Cl)C(F)(F)C(F)(F)C(F)(F)C(F)(F)C(F)(F)C(F)(F)C(F)(F)F
active: TTR (gene 7276) 0.599 µM
inactive: [1] | [2] | [3] | [4]

CCN=C1C=CC(=C(c2ccc(N(CC)CC)cc2)c2ccc(N(CC)CC)cc2)c2ccccc21
active: [8] 6.95 µM | [9] 2.24 µM | SRD5A2 (gene 6716) 0.166 µM | SERPINA7 (gene 6906) 4.51 µM
inactive: [4]

O=S(=O)(OCC(F)(F)F)C(F)(F)C(F)(F)C(F)(F)C(F)(F)F
active: TTR (gene 7276) 1.4 µM
inactive: [1] | [2] | [3] | [4] | [5] | [6] | [7]

FC(F)(F)C(F)(F)C(F)(F)CC1CO1 (stereo unspecified)
inactive: [1] | [2] | [3] | [4] | [5] | [6] | [7]

O=C(O)C(F)(F)C(F)(F)C(F)(F)C(F)(F)C(F)(F)C(F)(F)C(F)F
inactive: [1] | [2] | [3] | [4]
active: TTR (gene 7276) 0.275 µM | SERPINA7 (gene 6906) 26.5 µM

OC(O)C(F)(F)C(F)(F)F
inactive: [1] | [2] | [3] | [4] | [5] | [6] | [7]

CCCCCCCCn1sc(Cl)c(Cl)c1=O
active: IYD (gene 389434) 100 µM

O=C(c1ccccc1)c1ccc(O)cc1O
active: SERPINA7 (gene 6906) 9.12 µM

CO[Si](C)(CCC(F)(F)C(F)(F)C(F)(F)C(F)(F)C(F)(F)C(F)(F)F)OC
inactive: [1] | [2] | [3] | [4] | [5] | [6] | [7]

CCCCCCCCCc1ccc(OCCO)cc1
active: [8] 40.3 µM | [9] 19.1 µM | SRD5A2 (gene 6716) 88.8 µM | SERPINA7 (gene 6906) 50 µM

OCC(F)(F)C(F)(F)C(F)(F)C(F)(F)C(F)(F)C(F)(F)CO
inactive: [1] | [2] | [4] | [5] | [6] | [7]
active: [3] 3.34 µM and 5.58 µM | TTR (gene 7276) 11.2 µM

CCCCCCCC/C=C\CCCCCCCC(=O)N(C)CC(=O)O
active: IYD (gene 389434) 58.2 µM | SERPINA7 (gene 6906) 5.56 µM
inactive: [8] | [9] | SRD5A2 (gene 6716)

C[Si](Cl)(Cl)CCC(F)(F)C(F)(F)C(F)(F)C(F)(F)C(F)(F)C(F)(F)F
inactive: [1] | [2] | [3] | [4] | [5] | [6] | [7]

FC(F)(F)C(F)(F)C(F)(F)C(F)(F)C(F)(F)C(F)(F)CC[Si](Cl)(Cl)Cl
inactive: [1] | [2] | [3] | [4] | [5] | [6] | [7]

O=C(O)CCC(F)(F)C(F)(F)C(F)(F)F
active: TTR (gene 7276) 17.6 µM
not listed: [8] | [9] | SRD5A2 (gene 6716) | SERPINA7 (gene 6906) | IYD (gene 389434)
inactive: all other assays above

O=C1C=CC(=O)N1c1ccccc1
active: [8] 50 µM | [9] 50 µM | SRD5A2 (gene 6716) 22.3 µM
